The values that follow come from PubChem BioAssay (Tox21).

Several values for one entry are separate records, joined by “and”; a condition that tells them apart may be missing. Identical values can stand only once. Inconclusive results are not listed. Some structures have more than one record in an assay (separate samples or runs), and their calls can disagree. Activity calls are given as the source filed them. Unless noted, calls come from the whole dose curve; as a rule, active = well fitted curve in the direction sought with a large enough effect in the repeat runs; inconclusive = weak or mixed curves; inactive = no such curve, though single readings can be large; an effect the other way counts as inactive or inconclusive.

A short description of assay [1]: qHTS assay to identify small molecule antagonists of the thyroid receptor (TR) signaling pathway - cell viability counter screen (AID 743064). Note: nearly all actives have a fitted effect of over 50% in size. The essentials:
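GH3.TRE-Luc cells, 4 h pre-plating; cpd + T3 1 nM final; 37 °C 23.5 h; CellTiter-Fluor 30 min; fluorescence read.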
(Quantitative high-throughput screening tests each substance at several concentrations.)

Assay [2] is described as follows: qHTS assay to identify small molecule antagonists of the thyroid receptor (TR) signaling pathway (AID 743065). Note: series mostly up to about 70 µM; nearly all actives have a fitted effect of over 55% in size. The essentials:
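GH3.TRE-Luc rat pituitary cells carrying two TR response elements driving luciferase were plated for 4 h, given compound plus 1 nM T3 (final), and incubated 23.5 h at 37 C. ONE-Glo luminescence measured reporter inhibition; CellTiter-Fluor fluorescence tracked cytotoxicity.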

Assay [3] concerns thyroid hormone receptor (rat, GH3 cells). The assay can be described thus: qHTS assay to identify small molecule agonists of the thyroid receptor (TR) signaling pathway (AID 743066; calls by dose curve).
In assay [4] the target is Estrogen receptor (Homo sapiens) (UniProt P03372). The assay can be described thus: qHTS assay to identify small molecule antagonists of the estrogen receptor alpha (ER-alpha) signaling pathway (AID 743069; active = well fitted curve in the direction sought with a large enough effect in the signal ratio in the repeat runs, not every such curve was filed as active; the % refers to the signal ratio). The essentials: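 HEK293 cells stably carrying an ER-alpha-UAS-bla beta-lactamase reporter were pre-cultured overnight in 2% charcoal-stripped FBS medium. Test compounds in DMSO were added together with 17beta-estradiol for 18 hr at 37C. Read-out was fluorescence after 2 hr with LiveBLAzer B/G FRET substrate at room temperature.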

The nature of assay [5]: qHTS assay to identify small molecule antagonists of the estrogen receptor alpha (ER-alpha) signaling pathway - cell viability counter screen (AID 743074; calls by dose curve; note: nearly all actives have a fitted effect of over 45% in size).
The target in assay [6] is Estrogen receptor (Homo sapiens) (UniProt P03372). The assay can be described thus: qHTS assay to identify small molecule agonists of the estrogen receptor alpha (ER-alpha) signaling pathway (AID 743075; calls by dose curve; note: potency is the fitted concentration of half-maximal effect).
Assay [7] has the same target. Description: qHTS assay to identify small molecule agonists of the estrogen receptor alpha (ER-alpha) signaling pathway using the BG1 cell line (AID 743079). Note: nearly all actives have a fitted effect of over 20% in size. Note: potency is the fitted concentration of half-maximal effect.
A short description of assay [8]: qHTS assay to identify small molecule antagonists of the estrogen receptor alpha (ER-alpha) signaling pathway using the BG1 cell line (AID 743080; calls by dose curve;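 note: BG1 cells stimulated with 17beta-estradiol alongside compound; series mostly up to about 70 µM; nearly all actives have a fitted effect of over 25% in size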). The essentials: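 Luciferase inhibition measured with ONE-Glo after 30 min at RT in BG1Luc4E2 cells given test compounds and 17beta-estradiol for 21.5 h at 37 C; CellTiter-Fluor viability read in the same wells beforehand.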

Assay [9] is described as follows: qHTS assay to identify small molecule antagonists of the estrogen receptor alpha (ER-alpha) signaling pathway using the BG1 cell line - cell viability counter screen (AID 743081).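 Note: compound given together with 17beta-estradiol as the ER stimulus; series mostly up to about 70 µM; nearly all actives have a fitted effect of over 45% in size.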
The target in the next assay is Aromatase (Homo sapiens) (UniProt P11511). Description: qHTS assay to identify aromatase inhibitors (AID 743083). Note: series mostly up to about 70 µM; nearly all actives have a fitted effect of over 55% in size.
Assay [10] is described as follows: qHTS assay to identify aromatase inhibitors - cell viability counter screen (AID 743084).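 Note: cells stimulated with testosterone during compound exposure; nearly all actives have a fitted effect of over 55% in size.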
The target in assay [11] is Aryl hydrocarbon receptor (Homo sapiens) (UniProt P35869). The assay can be described thus: qHTS assay to identify small molecule that activate the aryl hydrocarbon receptor (AhR) signaling pathway (AID 743085).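 For activation: HG2L7.5c1 human HepG2 liver cells with stably integrated DRE-driven firefly reporter; series mostly up to about 70 µM.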 Note: nearly all actives have a fitted effect of over 15% in size. Note: potency is the fitted concentration of half-maximal effect. The essentials:
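Luminescence read-out: ONE-Glo reagent, 30 min at room temperature, in HG2L7.5c1 HepG2 reporter cells treated 24 h at 37C. Viability was measured beforehand by CellTiter-Fluor fluorescence after 30 min at 37C.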

The nature of assay [12]: qHTS assay to identify small molecule that activate the aryl hydrocarbon receptor (AhR) signaling pathway - cell viability counter screen (AID 743086).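 Note: HepG2 liver cells carrying the AhR DRE luciferase reporter; series mostly up to about 70 µM; nearly all actives have a fitted effect of over 45% in size.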 The essentials: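 HepG2-AhR-luc (HG2L7.5c1) cells, 4000/well, were preincubated 5 h at 37C, exposed to compound in qHTS format for 24 hr at 37C, then given CellTiter-Fluor for 30 min; viability was read as fluorescence in the reporter wells.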

The target in assay [13] is Peroxisome proliferator-activated receptor gamma (Homo sapiens) (UniProt P37231). The assay can be described thus: qHTS assay to identify small molecule agonists of the peroxisome proliferator-activated receptor gamma (PPARg) signaling pathway (AID 743094; active = well fitted activation curve with a large enough effect in the signal ratio in the repeat runs, not every such curve was filed as active; the % refers to the signal ratio). The essentials:
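Following 5 h plating at 37C, PPARg-bla HEK293H cells receive compound or DMSO for 17 h; fluorescence intensity is recorded after LiveBLAzer B/G loading for 1 h at room temperature.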

Assay [14] in a line: qHTS assay to identify small molecule antagonists of the peroxisome proliferator-activated receptor gamma (PPARg) signaling pathway - cell viability counter screen (AID 743194). Note: nearly all actives have a fitted effect of over 55% in size. The method in brief: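 PPARg-UAS-bla HEK293H cells were plated, rested 5 h at 37 C, then treated with compounds plus rosiglitazone (50 nM final) for 17 h at 37 C; viability was then read by CellTiter-Glo luminescence after 30 min at room temperature.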

Assay [15] can be described thus: qHTS assay for small molecule agonists of the antioxidant response element (ARE) signaling pathway (AID 743202; active = well fitted activation curve with a large enough effect in the signal ratio in the repeat runs, not every such curve was filed as active; the % refers to the signal ratio). The method in brief: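 Read-out: LiveBLAzer B/G FRET substrate fluorescence after 2 h at room temperature, following 16 h compound treatment at 37 C of HepG2 cells carrying an ARE-driven beta-lactamase reporter.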
The nature of assay [16]: qHTS assay for small molecule agonists of the antioxidant response element (ARE) signaling pathway - cell viability counter screen (AID 743203; calls by dose curve; note: nearly all actives have a fitted effect of over 55% in size). The method in brief:
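Compounds in DMSO were pinned onto ARE-bla HepG2 cells plated 5 hrs earlier at 2,000 cells/well. Sixteen hours later at 37C/5% CO2, CellTiter-Glo was added and luminescence measured after 30 min at room temperature.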

Assay [17] in a line: qHTS assay for small molecule activators of the heat shock response signaling pathway - cell viability counter screen (AID 743209). Note: nearly all actives have a fitted effect of over 50% in size. The method in brief:
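Counter screen for cytotoxicity in HeLa HSE-bla reporter cells. Treatment was 5 h at 37 C; viability was detected by luminescent ATP assay (CellTiter-Glo) in the same wells as the beta-lactamase read.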

Assay [18] in a line: qHTS assay for small molecule activators of the heat shock response signaling pathway (AID 743210; active = well fitted activation curve with a large enough effect in the signal ratio in the repeat runs, with a control signal flat, not every such curve was filed as active; the % refers to the signal ratio; note: series mostly up to about 63 µM). The method in brief: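 HSE-bla HeLa cells (beta-lactamase reporter under heat shock response elements) were exposed to compounds for 5 h at 37 C, then loaded with LiveBLAzer B/G FRET substrate for 2.5 h at room temperature before fluorescence reading.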
Assay [19] deals with Peroxisome proliferator-activated receptor gamma (Homo sapiens) (UniProt P37231). The assay can be described thus: qHTS assay to identify small molecule antagonists of the peroxisome proliferator-activated receptor gamma (PPARg) signaling pathway (AID 743191; calls by dose curve; note: series mostly up to about 63 µM; nearly all actives have a fitted effect of over 30% in size). The essentials: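 GeneBLAzer PPARg UAS-bla HEK293H cells carrying a UAS-driven beta-lactamase reporter were plated at 3000 cells/well, preincubated 5 h at 37C, then given compound for 17 h at 37C; LiveBLAzer B/G FRET substrate was read after 1 h at room temperature.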
Sequence of Peroxisome proliferator-activated receptor gamma (Homo sapiens) (P37231 whole entry, looked up): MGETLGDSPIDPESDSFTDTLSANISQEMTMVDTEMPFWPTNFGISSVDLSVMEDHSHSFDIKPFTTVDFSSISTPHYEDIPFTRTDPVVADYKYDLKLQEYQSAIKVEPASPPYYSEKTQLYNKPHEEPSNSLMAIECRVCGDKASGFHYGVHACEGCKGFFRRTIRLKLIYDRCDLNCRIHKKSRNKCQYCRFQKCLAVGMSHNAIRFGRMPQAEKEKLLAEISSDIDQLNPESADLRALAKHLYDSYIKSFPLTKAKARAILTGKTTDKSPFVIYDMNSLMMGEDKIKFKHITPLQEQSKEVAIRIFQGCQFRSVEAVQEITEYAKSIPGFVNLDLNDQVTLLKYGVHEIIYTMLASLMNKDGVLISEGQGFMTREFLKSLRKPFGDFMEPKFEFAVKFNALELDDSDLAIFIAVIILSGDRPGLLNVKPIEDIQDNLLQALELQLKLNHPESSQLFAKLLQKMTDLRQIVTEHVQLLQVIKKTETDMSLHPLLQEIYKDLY

Sequence of Estrogen receptor (Homo sapiens) (P03372 whole entry, looked up): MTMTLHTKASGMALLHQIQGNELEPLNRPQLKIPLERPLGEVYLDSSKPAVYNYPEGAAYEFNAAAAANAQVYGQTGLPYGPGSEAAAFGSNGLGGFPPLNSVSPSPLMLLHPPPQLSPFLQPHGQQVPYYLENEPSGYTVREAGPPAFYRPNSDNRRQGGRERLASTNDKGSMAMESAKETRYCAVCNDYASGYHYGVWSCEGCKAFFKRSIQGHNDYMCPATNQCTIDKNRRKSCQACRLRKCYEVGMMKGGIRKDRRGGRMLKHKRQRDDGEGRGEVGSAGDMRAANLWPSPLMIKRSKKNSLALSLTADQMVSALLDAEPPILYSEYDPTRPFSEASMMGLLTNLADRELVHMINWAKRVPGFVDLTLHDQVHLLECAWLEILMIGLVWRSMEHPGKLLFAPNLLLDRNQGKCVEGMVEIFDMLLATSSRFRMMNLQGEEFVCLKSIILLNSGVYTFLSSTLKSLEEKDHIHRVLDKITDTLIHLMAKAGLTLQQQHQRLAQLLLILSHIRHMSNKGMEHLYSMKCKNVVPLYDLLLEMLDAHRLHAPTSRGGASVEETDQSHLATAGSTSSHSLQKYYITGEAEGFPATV
Sequence of Aromatase (Homo sapiens) (P11511 whole entry, looked up): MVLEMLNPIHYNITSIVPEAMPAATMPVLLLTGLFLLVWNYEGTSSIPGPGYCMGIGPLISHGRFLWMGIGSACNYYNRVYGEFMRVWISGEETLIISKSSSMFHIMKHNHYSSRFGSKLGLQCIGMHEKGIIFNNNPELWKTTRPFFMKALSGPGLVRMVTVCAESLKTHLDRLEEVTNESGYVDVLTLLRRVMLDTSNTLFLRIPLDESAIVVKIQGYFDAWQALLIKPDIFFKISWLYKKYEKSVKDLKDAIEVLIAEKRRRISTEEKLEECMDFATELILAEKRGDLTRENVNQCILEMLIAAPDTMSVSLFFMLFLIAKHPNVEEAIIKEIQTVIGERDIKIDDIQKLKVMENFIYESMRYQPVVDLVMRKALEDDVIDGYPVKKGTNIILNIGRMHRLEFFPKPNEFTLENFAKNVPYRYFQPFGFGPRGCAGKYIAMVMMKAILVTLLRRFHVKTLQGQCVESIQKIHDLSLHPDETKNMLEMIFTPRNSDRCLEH
Sequence of Aryl hydrocarbon receptor (Homo sapiens) (P35869 whole entry, looked up): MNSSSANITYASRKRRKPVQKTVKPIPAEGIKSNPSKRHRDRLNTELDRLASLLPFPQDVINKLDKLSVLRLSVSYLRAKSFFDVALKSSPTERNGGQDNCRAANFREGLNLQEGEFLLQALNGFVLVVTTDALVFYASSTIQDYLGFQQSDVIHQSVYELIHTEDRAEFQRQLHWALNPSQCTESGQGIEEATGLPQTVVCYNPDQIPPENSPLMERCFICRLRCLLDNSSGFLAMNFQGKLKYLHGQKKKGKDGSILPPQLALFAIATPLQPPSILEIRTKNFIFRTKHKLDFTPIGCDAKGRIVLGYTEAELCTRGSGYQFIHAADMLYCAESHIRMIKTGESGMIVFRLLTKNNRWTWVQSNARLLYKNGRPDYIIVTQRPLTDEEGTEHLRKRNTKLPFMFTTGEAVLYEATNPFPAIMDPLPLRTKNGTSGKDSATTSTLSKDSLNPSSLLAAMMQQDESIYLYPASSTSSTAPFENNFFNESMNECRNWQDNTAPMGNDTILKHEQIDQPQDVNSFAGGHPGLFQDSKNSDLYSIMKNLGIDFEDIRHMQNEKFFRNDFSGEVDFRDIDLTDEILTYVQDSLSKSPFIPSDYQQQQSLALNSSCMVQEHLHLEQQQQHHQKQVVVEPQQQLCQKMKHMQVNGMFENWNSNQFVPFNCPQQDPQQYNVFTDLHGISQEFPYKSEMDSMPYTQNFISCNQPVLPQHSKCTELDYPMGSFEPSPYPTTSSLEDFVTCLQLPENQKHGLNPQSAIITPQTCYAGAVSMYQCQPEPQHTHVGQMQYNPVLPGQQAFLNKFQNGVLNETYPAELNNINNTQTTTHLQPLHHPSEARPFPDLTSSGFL

Turning to `CCOCC(=O)O`, the Potency entry in [1], in assay [2], in assay [4], in assay [6], in [7] and in assay [9] was “inactive” in each case. Besides, the Potency entry (with Aromatase (Homo sapiens); in [10]; in assay [11]; in assay [12]; in [15]; in assay [16]) was “inactive” throughout. For the same molecule, the call in [3], in [5], in assay [8], in assay [13], in [14] and in [17] was inactive. For the same molecule, the outcome in assay [18] was inactive.

Consider `O=C(OCC1CCC2OC2C1)C1CCC2OC2C1` (stereo not drawn), for which the Potency result in assay [1], in assay [2], in assay [4], in [6], in [7] and in assay [9] was “inactive” each time. Further, the Potency result (in the assay with Aromatase (Homo sapiens); in assay [10]; in [11]; in [12]; in assay [15]) was “inactive” each time. The call in assay [3], in assay [5], in assay [8], in assay [13], in assay [14] and in assay [17] was inactive. In addition, the result in [18] was inactive.

Consider `CC(=O)CCC=C(C)C`, for which the Potency entry (in [1]; in [2]; in [6]; in assay [7]; in assay [9]; in the assay with Aromatase (Homo sapiens)) was “inactive” in each case. In addition, the Potency entry in assay [10], in [11], in [12], in assay [15] and in [16] was “inactive” each time. Moreover, the molecule was classed as inactive in [3], in assay [5], in assay [8], in [13], in assay [19] and in assay [14]. For the same molecule, the call in assay [17] and in assay [18] was inactive.

For the molecule `O=C(O)c1cc2ccccc2cc1O`, the Potency result (in assay [1]; in assay [2]; in assay [9]; with Aromatase (Homo sapiens); in assay [10]; in assay [12]) was “inactive” each time. Besides, the Potency entry in [15] and in [16] was “inactive” throughout. The outcome in assay [3], in assay [5], in [8], in assay [13], in assay [19] and in assay [14] was inactive. Besides, in assay [17], the outcome was inactive. Also, the Potency result in assay [6] is “inactive and 49 µM [activator] (active)”; in assay [7], 54.1 µM (active) and 48.6 µM (active); in assay [11] it was 60.7 µM (active) and 30.6 µM (active).

As for `CC(=O)c1ccc(O)cc1`, the Potency entry (in assay [1]; in assay [2]; in assay [6]; in assay [7]; in [9]; with Aromatase (Homo sapiens)) was “inactive” in each case. Besides, the Potency entry in assay [10], in assay [11], in assay [12] and in assay [15] was “inactive” in each case. In addition, the result in assay [3], in [5], in assay [8], in assay [13], in [19] and in assay [14] was inactive. The molecule was classed as inactive in [17] and in assay [18].

`C=C(C)C(=O)OCC(C)C`: the Potency result (in [1]; in assay [6]; in assay [7]; in [9]; with Aromatase (Homo sapiens); in assay [10]) was “inactive” in each case. Also, the Potency result in assay [11], in [12], in assay [15] and in assay [16] was “inactive” in each case. The outcome in assay [3], in [5], in [8], in [13], in [14] and in [17] was inactive. Moreover, in assay [18], the result was inactive.

`NC(=S)NNC(N)=S`: the Potency entry (in [1]; in [2]; in assay [9]; with Aromatase (Homo sapiens); in [10]; in assay [11]) was “inactive” throughout. Besides, the Potency entry in [12] and in assay [15] was “inactive” throughout. Further, the molecule was classed as inactive in [3], in [5], in [13], in assay [19], in assay [14] and in assay [17]. In assay [18], the molecule was classed as inactive.

Take `CN(C)CCOC(=O)COc1ccc(Cl)cc1`: the Potency result (in assay [1]; in assay [2]; in assay [9]; in the assay with Aromatase (Homo sapiens); in assay [10]; in assay [12]) was “inactive” throughout. In addition, the Potency entry in assay [16] is “inactive”. The molecule was called inactive in assay [3], in [5], in [13], in [19], in [14] and in [17]. In addition, the outcome in assay [18] was inactive.
